# The campaign covered roughly 330,000 compounds. About 1,700 (0.52%) were called active. A call without a number means that no potency is given here. Calls follow the shape of the dose curve; as a rule, active = well fitted inhibition curve with a large enough effect; inconclusive = small, poorly fitted or top-dose-only effect; inactive = no such curve, though single readings can be large or run the other way. The sample as a whole holds a higher share of actives than the screen did.
# Target: Beta-lactamase (Escherichia coli (strain K12)) (UniProt P00811)
# Assay: qHTS Inhibitors of AmpC Beta-Lactamase (assay without detergent); also: nearly all actives have a fitted effect of over 20% in size
# Conditions: AmpC nitrocefin hydrolysis, absorbance 480 nm, 0.0001% Triton; series mostly up to 57.1 µM
# Protocol: NIH Molecular Libraries Probe Production Network [MLPCN] NIH Chemical Genomics Center [NCGC] Assay Provider: Professor Brian Shoichet, UCSF Assay Overview: This aggregation profiling approach exploits the sensitivity of aggregate formation to detergent. Inhibition of b-lactamase is measured in the presence and absence of 0.01% Triton X-100. This particular assay had the prescence of 0.01% Triton X-100. See Pubchem assay "Promiscuous and Specific Inhibitors of AmpC Beta-Lactamase (assay without detergent)" for related screen. Compounds that inhibit only in the absence of detergent are considered likely promiscuous aggregators. A screen of 1,030 compounds was performed in Brian Shoichet's lab in 96-well format. AmpC activity was measured by following the absorbance at 480 nm. Nitrocefin is a chromogenic substrate: while nitrocefin is yellow (lmax 390 nm), the product of its hydrolysis is red (lmax 486 nm, 17,000 M-1). AmpC beta lactamase was provided by Shoichet Lab, UCSF.
# Buffer: 20 mM phosphate buffer, pH 7.0 Triton X-100: No Detergent screen: 0.0001%, Detergent screen: 0.01%. Reagents/Controls: Buffer in columns 3 and 4 as negative control (no enzyme). 5.3 nM AmpC in columns 1, 2, 5-48. Titration of UCSF compound 9 control (from 10 mM, then 1:2) pin-transferred to column 2. Column 1 is neutral (100% activity). Assay Steps: Six uL of reagents were dispensed to 1536-well Greiner black clear bottom plates. Compounds and controls (23 nL) were transferred via Kalypsys PinTool. The plates were incubated for 15 min at room temperature, and then 2 uL of 800 uM solution of nitrocefin was added to start the reaction. The plates were immediately transferred to and read every 20 seconds for 4 min on ViewLux (Perkin-Elmer) High-throughput CCD imager using 480 nm absorbance protocol. During dispense, reagent bottles were kept submerged into 4 deg C water bath. Keywords: NIH Roadmap, MLSCN, MLI, MLSMR, qHTS, NCGC, AmpC Beta-Lactamase, Aggregation
# Potency is read from the fitted curve at half-maximal effect.
# Chain of Beta-lactamase (Escherichia coli (strain K12)) (P00811 whole entry, looked up): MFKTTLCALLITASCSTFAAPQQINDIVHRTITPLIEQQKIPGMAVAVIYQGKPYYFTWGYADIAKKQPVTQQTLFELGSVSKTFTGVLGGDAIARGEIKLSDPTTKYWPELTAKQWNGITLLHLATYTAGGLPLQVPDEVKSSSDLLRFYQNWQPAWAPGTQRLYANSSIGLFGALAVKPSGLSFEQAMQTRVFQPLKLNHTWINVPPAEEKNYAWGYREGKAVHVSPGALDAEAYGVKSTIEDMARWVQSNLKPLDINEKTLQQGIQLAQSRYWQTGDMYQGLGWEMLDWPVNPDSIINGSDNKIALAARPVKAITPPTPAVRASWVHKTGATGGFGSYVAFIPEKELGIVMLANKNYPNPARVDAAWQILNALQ
row,SMILES,Potency
1,O=C(COC(=O)c1ccc(NS(=O)(=O)c2cccs2)cc1O)Nc1ccc(F)cc1,14.1 µM (active)
2,COc1ccc(CCN2C(=O)N(c3ccc(OC)cc3)C(=O)C2CC(=O)Nc2ccc(OC)cc2)cc1 (stereo not given),inactive
3,Cc1cccc(N2C(=O)CC(SC(N)=Nc3ccccc3)C2=O)c1 (stereo not given),inactive
4,O=C(COC(=O)c1ccc(O)cc1O)NNC(=O)c1cccs1,inactive
5,CC(=O)N/C(=C/c1ccc(OC(F)F)cc1)C(=O)O,inactive
6,COc1ccccc1NC(=O)[C@H](COCc1ccccc1)NC(=O)OC(C)(C)C,inactive
7,CCc1ccc(Oc2nc([N+](=O)[O-])nn2C)cc1,inactive
8,COc1cccc(NC(=O)CCc2nnc3ccc(N4CCC(C)CC4)nn23)c1,inactive
9,Cc1ccccc1CN1CCNC(=O)C1CC(=O)NCCC1=CCCCC1 (stereo not given),inactive
10,COc1ccccc1NC(=O)COc1ccc(C(=O)OCC(=O)N(C(C)C)C(C)C)cc1OC,inactive
11,COc1ccc(N(CC(=O)Nc2cccc3ccccc23)S(C)(=O)=O)c(OC)c1,inactive
12,C=CCNC(=O)COc1coc(CN2CCN(Cc3ccccc3)CC2)cc1=O,inactive
13,CCN=C1S/C(=C\c2cc(Br)ccc2OCC(=O)OCC)C(=O)N1CC,inactive
14,O=C(O)CCCN1C(=O)C2C3c4ccccc4C(c4ccccc43)[C@@H]2C1=O (stereo not given in full),inactive
15,CN(C)/C=C(/C(=O)c1ccccc1)S(=O)(=O)c1ccc(Cl)cc1,inactive
16,COc1ccc(OCCCC(=O)Nc2cccc(S(=O)(=O)N3CCCCCC3)c2)cc1,inactive
17,COc1cccc(NC(=O)COc2cccnc2[N+](=O)[O-])c1,inactive
18,C=CCNC(=O)c1csc(-c2ccccc2)n1,inactive
19,COc1cc(Cl)c(S(=O)(=O)N2CCN(Cc3ccc4c(c3)OCO4)CC2)cc1Cl,inactive
20,O=c1c2ccccc2[nH]c(=S)n1CCN1CCC(=C(c2ccc(F)cc2)c2ccc(F)cc2)CC1,3.16 µM (active)
21,CC(C)c1ccc(N(C(=O)c2ccco2)C(C(=O)NC2CCCC2)c2cccnc2)cc1 (stereo not given),inactive
22,COc1cc(CO)ccc1OCC(=O)Nc1cccc2ccccc12,14.1 µM (active)
23,O=C(CCCN1C(=O)/C(=C/c2cccs2)SC1=S)Nc1ccc(O)cc1,inactive
24,COc1ccc(/C=C2/SC(=O)N(CCCCCC(=O)Nc3ccccc3C(=O)O)C2=S)cc1,inactive
25,CCc1ccccc1NC(=O)CSc1nnc([C@@H](NC(=O)OC(C)(C)C)C(C)CC)o1 (stereo not given in full),inactive

row,SMILES,Potency
1,C=CCn1c(SCCOc2ccc(OC)cc2)nnc1C(NC(=O)c1ccc(OC)cc1)C(C)C (stereo not given),inactive
2,COC(=O)c1cc(C(=O)OC)cc(N2C(=O)CC(N3CCN(c4ccccc4)CC3)C2=O)c1 (stereo not given),inactive
3,O=C1CC(=O)N(Cc2ccccc2)C(=O)N1CCCCCCN1C(=O)CC(=O)N(Cc2ccccc2)C1=O,7.08 µM (active)
4,COc1cc(NC(=S)NNC(=O)CC(C)C)c(OC)cc1Cl,inactive
5,CCCCn1c(=S)[nH]c2ccccc2c1=O,inactive
6,CN(C)/C=C(/C(=O)c1ccc(F)cc1)S(=O)(=O)c1ccc(F)cc1,12.6 µM (active)
7,CCC(c1nnc(SCC(=O)NNC(=O)c2ccccc2)n1Cc1ccccc1)N(C)C (stereo not given),inactive
8,COc1ccc(S(=O)(=O)NC(CC(=O)NCc2ccccc2OC)c2ccco2)cc1 (stereo not given),0.316 µM (active)
9,CCN1CCN(CC(=O)c2cc(OC)c(OC)c(OC)c2)CC1,inactive
10,CCc1ccc(NC(=O)COC(=O)c2cccs2)cc1,inactive
11,COC(=O)c1ccccc1SC1CC(=O)N(c2cccc(C)c2)C1=O (stereo not given),7.08 µM (active)
12,CN(CC(=O)NCC(c1ccccc1)N1CCCC1)S(=O)(=O)c1ccc(Cl)cc1 (stereo not given),inactive
13,COc1ccccc1CNC(=O)COC(=O)CNS(=O)(=O)c1ccc(NC(C)=O)cc1,inactive
14,COc1ccc(Cn2c(=S)[nH]c3cc(C(=O)NCCCN4CCOCC4)ccc3c2=O)cc1,inactive
15,O=C(CN1C(=O)/C(=C\c2ccccc2F)SC1=S)Nc1nc2ccccc2s1,inactive
16,CN(C)/C=C(/C(=O)c1ccc(Cl)cc1)S(=O)(=O)c1ccccc1,inactive
17,C[C@@H](NC(=O)OC(C)(C)C)c1nnc(S(=O)(=O)Cc2ccccc2)o1,10 µM (active)
18,O=C(CCCN1C(=O)/C(=C\c2ccccc2)SC1=S)Nc1ccccc1O,11.2 µM (active)
19,Cc1c(NC(=O)CN2C(=O)C(=O)N(Cc3ccccc3)C2=O)c(=O)n(-c2ccccc2)n1C,inactive
20,Cn1c(Cc2csc(N)n2)nnc1SC/C=C/c1ccccc1,inactive
21,CSc1sc(C(=O)NNC(=O)c2ccc(Cl)cc2)c2c1C=CCC2,inactive
22,C=CCNC(=O)c1sc(SC)cc1-c1ccc(Cl)cc1,1 µM (active)
23,O=C1/C(=C\c2ccccc2Cl)SC(=S)N1CCC(=O)N1CCCc2ccccc21,inactive
24,COc1cccc(-c2coc3cc4oc(=O)c(CC(=O)O)c(C)c4cc23)c1,inactive
25,O=C(CCCN1C(=O)/C(=C\c2ccco2)SC1=S)Nc1cccc2ccccc12,11.2 µM (active)

# Reference: PubChem BioAssay AID485341 (National Center for Advancing Translational Sciences (NCATS), 2010)
